According to PubChem BioAssay (Tox21):
Several values for one entry are separate records, joined by “and”; a condition that tells them apart may be missing. Identical values can stand only once. Records with an inconclusive call do not appear. The source holds several records for some structures; these can differ, active in one and inactive in another. Activity calls are given as the source filed them. Unless noted, calls follow the shape of the dose curve; as a rule, active = well fitted curve in the direction sought with a large enough effect in the repeat runs; inconclusive = weak or mixed curves; inactive = no such curve, though single readings can be large; an effect the other way counts as inactive or inconclusive.

What was measured:
[1] = Caspase-3/7 induction in HepG2 cells by small molecules, qHTS assay (AID 1346978); also: % is scaled to controls: 0 for no effect and ±100 for the full control effect; nearly all actives have a fitted effect of over 15% in size
In short: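 Caspase-3/7 induction was measured by Caspase-Glo 3/7 luminescence (30 min, room temperature) after a 17 hr compound exposure of wild-type HepG2 cells seeded at 2,000 per well and pre-incubated 5 hr.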

[2] = Caspase-3/7 induction in CHO-K1 cells by small molecules, qHTS cell viability counter screen (AID 1346979); also: nearly all actives have a fitted effect of over 35% in size; also: potency is read from the fitted curve at half-maximal effect
In short: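 Seeding: 1,500 CHO-K1 cells/well. Rest: 5hr, 37C. Treatment: compounds in DMSO, 16hr. Read: CellTiter-Fluor, 1hr, fluorescence.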

[3] = Caspase-3/7 induction in CHO-K1 cells by small molecules, qHTS assay (AID 1346980); also: % is scaled to controls: 0 for no effect and ±100 for the full control effect; nearly all actives have a fitted effect of over 15% in size
In short: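 Luminescent Caspase-Glo 3/7 read (30min, room temperature) quantified apoptosis induction. Cells were wild-type CHO-K1, treated with compound for 17hr at 37 C and 5% CO2.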

[4] = Caspase-3/7 induction in HepG2 cells by small molecules, qHTS cell viability counter screen (AID 1346981); also: nearly all actives have a fitted effect of over 30% in size; also: potency is read from the fitted curve at half-maximal effect
In short: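 Fluorescence read-out of live-cell protease activity (CellTiter-Fluor) after 1 hr with reagent. This was measured in the same wells as the caspase-3/7 luminescence, on HepG2 cells exposed to DMSO-dissolved compounds for 16 hr at 37 C.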

[5] = target: Acetylcholinesterase (Homo sapiens) (UniProt P22303); test: Acetylcholinesterase (AChE) small molecule antagonists: colormetric cell-based qHTS assay (AID 1347395; calls by dose curve; also: % is scaled to controls: 0 for no effect and ±100 for the full control effect; nearly all actives have a fitted effect of over 30% in size)
Acetylcholinesterase (Homo sapiens), sequence (P22303 whole entry, looked up): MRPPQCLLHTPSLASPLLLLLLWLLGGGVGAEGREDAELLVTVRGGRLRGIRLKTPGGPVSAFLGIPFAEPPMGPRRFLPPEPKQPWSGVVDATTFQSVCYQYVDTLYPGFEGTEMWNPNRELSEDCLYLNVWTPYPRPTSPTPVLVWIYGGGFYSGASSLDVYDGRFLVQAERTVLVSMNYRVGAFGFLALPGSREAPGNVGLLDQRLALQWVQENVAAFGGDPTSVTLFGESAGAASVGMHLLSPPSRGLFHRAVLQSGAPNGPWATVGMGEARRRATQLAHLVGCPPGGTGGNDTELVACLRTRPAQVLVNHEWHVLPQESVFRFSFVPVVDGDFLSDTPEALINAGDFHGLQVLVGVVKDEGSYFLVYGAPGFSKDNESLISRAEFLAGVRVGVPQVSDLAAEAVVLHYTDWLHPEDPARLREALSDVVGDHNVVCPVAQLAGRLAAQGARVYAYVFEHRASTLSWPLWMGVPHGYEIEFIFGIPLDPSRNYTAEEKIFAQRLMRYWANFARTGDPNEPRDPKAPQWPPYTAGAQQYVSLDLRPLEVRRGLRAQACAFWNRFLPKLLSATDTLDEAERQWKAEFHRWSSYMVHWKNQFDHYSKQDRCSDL
In short: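 Quantitative HTS in attached SH-SY5Y cells: 30 min compound exposure, then 90 min with acetylthiocholine and DTNB at 37 C; colour from thiocholine reports AChE activity.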

[6] = target: Acetylcholinesterase (Homo sapiens) (UniProt P22303); test: Acetylcholinesterase (AChE) small molecule antagonists: enzyme-based qHTS assay (AID 1347397; calls by dose curve; also: % is scaled to controls: 0 for no effect and ±100 for the full control effect; nearly all actives have a fitted effect of over 55% in size); conditions: Potency: AChE enzyme activity inhibition
In short: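 Colorimetric DTNB readout of acetylthiocholine hydrolysis, 10 min at room temperature, after 30 min room-temperature exposure of 50 mU/mL recombinant human enzyme to compound; DMSO vehicle control.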

[7] = target: Acetylcholinesterase (Homo sapiens) (UniProt P22303); test: Acetylcholinesterase (AChE) small molecule antagonists: fluorescence cell-based qHTS assay (AID 1347398; calls by dose curve; also: % is scaled to controls: 0 for no effect and ±100 for the full control effect; nearly all actives have a fitted effect of over 50% in size); conditions: Potency: AChE activity
In short: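 Cellular AChE activity read as thiocholine from acetylthiocholine hydrolysis, detected by Thiolite Green fluorescence at 490/520 nm after 40 min at room temperature. Compounds were pre-incubated 30 min at 37 C on adherent SH-SY5Y cells.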

[8] = target: Acetylcholinesterase (Homo sapiens) (UniProt P22303); test: Acetylcholinesterase (AChE) small molecule antagonists: enzyme-based qHTS assay with human liver microsomes (AID 1347399; calls by dose curve; also: % is scaled to controls: 0 for no effect and ±100 for the full control effect; nearly all actives have a fitted effect of over 60% in size); conditions: Potency: qHTS inhibition
In short: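 Recombinant human AChE (50 mU/mL in the enzyme mix) and human liver microsomes (0.25 mg/mL final) were preincubated with compound and NADPH (0.25 mg/mL final) for 30 min at 37 C. Acetylthiocholine/DTNB was then added; thiocholine was read colorimetrically after 10 min at room temperature.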

[9] = target: Cytochrome P450 2C19 (Homo sapiens) (UniProt P33261); test: Cytochrome P450 Family 2 Subfamily C Member 19 (CYP2C19) small molecule antagonists: luciferase reporter qHTS assay (AID 1671197); also: nearly all actives have a fitted effect of over 65% in size; also: potency is read from the fitted curve at half-maximal effect
Cytochrome P450 2C19 (Homo sapiens), sequence (P33261 whole entry, looked up): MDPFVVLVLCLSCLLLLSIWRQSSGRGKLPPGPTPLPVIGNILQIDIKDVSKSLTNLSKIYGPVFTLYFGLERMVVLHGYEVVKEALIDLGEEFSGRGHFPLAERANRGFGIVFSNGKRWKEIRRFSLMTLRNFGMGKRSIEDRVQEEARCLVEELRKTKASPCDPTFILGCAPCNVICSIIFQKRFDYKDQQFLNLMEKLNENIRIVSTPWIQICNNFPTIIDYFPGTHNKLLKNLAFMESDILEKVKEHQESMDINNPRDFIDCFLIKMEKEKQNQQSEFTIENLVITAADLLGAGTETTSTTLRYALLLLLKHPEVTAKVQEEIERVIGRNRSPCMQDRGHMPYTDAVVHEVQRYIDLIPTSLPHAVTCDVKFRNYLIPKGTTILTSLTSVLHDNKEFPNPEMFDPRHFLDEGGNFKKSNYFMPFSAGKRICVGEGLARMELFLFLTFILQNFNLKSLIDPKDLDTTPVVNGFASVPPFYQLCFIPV
In short: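 Quantitative high-throughput screen of the Tox21 library using CYP2C19 with proluciferin substrate. Reaction: NADPH regeneration, 37C, 1 h, after 10 min compound preincubation at room temperature. Readout: luminescence.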

[10] = target: Cytochrome P450 1A2 (Homo sapiens) (UniProt P05177); test: Cytochrome P450 Family 1 Subfamily A Member 2 (CYP1A2) small molecule antagonists: luciferase reporter qHTS assay (AID 1671199); also: nearly all actives have a fitted effect of over 50% in size; also: potency is read from the fitted curve at half-maximal effect
Cytochrome P450 1A2 (Homo sapiens), sequence (P05177 whole entry, looked up): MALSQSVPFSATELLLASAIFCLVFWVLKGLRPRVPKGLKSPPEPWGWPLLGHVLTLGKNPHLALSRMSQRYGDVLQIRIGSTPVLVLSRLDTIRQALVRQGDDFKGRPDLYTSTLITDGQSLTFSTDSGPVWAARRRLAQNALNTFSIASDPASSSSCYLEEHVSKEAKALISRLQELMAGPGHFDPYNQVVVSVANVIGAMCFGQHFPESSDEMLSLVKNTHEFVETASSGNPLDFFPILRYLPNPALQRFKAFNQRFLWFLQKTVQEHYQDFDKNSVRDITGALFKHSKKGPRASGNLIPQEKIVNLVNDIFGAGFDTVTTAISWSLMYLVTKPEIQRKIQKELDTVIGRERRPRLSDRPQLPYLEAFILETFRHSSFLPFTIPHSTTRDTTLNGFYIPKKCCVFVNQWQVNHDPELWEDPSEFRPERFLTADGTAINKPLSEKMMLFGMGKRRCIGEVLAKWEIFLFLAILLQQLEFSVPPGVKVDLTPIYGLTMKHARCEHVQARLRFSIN
In short: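 Luminescence readout (relative luminescence units) after luciferin detection reagent, 20 min RT. Preceded by 1 h room-temperature CYP1A2 reaction with NADPH regeneration solution following 10 min compound preincubation with enzyme and proluciferin substrate. Furafylline positive control.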

[11] = target: Voltage-gated inwardly rectifying potassium channel KCNH2 (Homo sapiens) (UniProt Q12809); test: Human Ether-a-go-go-Related Gene (hERG) channel small molecule antagonists: fluorescence cell-based qHTS assay (AID 1671200);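 also: hERG-expressing U2OS cells given a thallium stimulus after FluxOR II dye loading; series mostly up to about 77 µM; % is scaled to controls: 0 for no effect and ±100 for the full control effect; nearly all actives have a fitted effect of over 50% in size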
Voltage-gated inwardly rectifying potassium channel KCNH2 (Homo sapiens), sequence (Q12809 whole entry, looked up): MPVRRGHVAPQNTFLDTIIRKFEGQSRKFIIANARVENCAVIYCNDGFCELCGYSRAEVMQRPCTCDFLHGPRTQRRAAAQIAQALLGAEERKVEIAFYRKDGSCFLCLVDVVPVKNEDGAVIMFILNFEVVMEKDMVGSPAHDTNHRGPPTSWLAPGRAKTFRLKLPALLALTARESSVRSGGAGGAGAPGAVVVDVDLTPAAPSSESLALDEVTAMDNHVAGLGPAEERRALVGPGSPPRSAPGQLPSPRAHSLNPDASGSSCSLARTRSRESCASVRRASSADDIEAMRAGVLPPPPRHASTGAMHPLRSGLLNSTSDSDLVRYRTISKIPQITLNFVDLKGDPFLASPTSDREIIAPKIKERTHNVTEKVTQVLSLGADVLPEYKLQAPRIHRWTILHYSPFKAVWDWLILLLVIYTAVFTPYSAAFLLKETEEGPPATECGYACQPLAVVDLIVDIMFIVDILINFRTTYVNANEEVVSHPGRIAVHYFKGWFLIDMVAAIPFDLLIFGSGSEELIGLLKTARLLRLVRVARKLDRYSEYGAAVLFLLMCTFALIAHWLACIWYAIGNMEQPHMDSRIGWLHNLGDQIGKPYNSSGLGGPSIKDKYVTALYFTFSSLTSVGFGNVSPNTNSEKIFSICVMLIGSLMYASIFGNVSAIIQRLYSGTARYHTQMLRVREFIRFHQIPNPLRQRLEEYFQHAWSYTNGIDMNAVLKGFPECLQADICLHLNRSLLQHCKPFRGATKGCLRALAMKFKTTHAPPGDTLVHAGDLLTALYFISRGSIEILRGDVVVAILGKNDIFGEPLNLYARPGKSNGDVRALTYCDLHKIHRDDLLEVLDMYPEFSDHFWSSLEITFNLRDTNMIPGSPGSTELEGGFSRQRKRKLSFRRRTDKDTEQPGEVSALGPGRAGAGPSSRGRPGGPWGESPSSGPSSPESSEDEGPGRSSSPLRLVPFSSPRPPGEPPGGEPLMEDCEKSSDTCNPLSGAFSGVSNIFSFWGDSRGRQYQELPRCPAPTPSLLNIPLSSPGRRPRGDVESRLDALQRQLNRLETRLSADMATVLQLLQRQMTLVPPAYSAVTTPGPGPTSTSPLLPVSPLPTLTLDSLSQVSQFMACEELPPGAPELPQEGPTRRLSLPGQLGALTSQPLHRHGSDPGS
In short: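 First, 1000 cells per well are seeded and cultured overnight at 37 C. Next, FluxOR II dye is loaded for 1 h at room temperature, protected from light. After 10 more minutes, stimulus is added and fluorescence is read.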

[12] = target: Cytochrome P450 3A4 (Homo sapiens) (UniProt P08684); test: Cytochrome P450 Family 3 Subfamily A Member 4 (CYP3A4) small molecule antagonists: luciferase reporter qHTS assay (AID 1671201); also: nearly all actives have a fitted effect of over 50% in size; also: potency is read from the fitted curve at half-maximal effect
Cytochrome P450 3A4 (Homo sapiens), sequence (P08684 whole entry, looked up): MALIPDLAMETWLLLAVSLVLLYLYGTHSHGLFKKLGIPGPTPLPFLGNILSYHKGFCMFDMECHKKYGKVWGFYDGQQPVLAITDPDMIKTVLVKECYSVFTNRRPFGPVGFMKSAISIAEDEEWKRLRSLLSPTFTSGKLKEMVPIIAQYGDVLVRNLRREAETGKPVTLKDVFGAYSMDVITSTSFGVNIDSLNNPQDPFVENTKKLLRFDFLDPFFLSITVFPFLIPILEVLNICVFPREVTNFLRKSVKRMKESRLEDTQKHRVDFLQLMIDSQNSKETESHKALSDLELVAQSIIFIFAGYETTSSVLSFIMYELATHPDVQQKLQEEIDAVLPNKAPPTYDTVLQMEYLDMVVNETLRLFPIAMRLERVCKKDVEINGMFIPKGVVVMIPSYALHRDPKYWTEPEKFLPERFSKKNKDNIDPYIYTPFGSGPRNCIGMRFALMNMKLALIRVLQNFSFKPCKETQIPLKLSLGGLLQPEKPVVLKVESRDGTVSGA
In short: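 Enzyme and proluciferin substrate are mixed with test chemicals for 10 min, then NADPH regeneration system drives turnover for 1 h at room temperature. A detection reagent halts the reaction; luminescence after 20 min gives relative activity.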

[13] = Human pregnane X receptor (PXR) small molecule agonists, qHTS cell viability counter screen (AID 1346977)
In short: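 HepG2 cells stably carrying the PXR-Luc reporter are cultured with 5% charcoal-stripped FBS and treated with compounds for 24hr. CellTiter-Fluor is added at 23hr and fluorescence is read after 1hr.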

[14] = target: Nuclear receptor subfamily 1 group I member 2 (Homo sapiens) (UniProt O75469); test: Human pregnane X receptor (PXR) small molecule agonists, qHTS assay (AID 1346982); also: nearly all actives have a fitted effect of over 35% in size; also: potency is read from the fitted curve at half-maximal effect; as to activation: % is scaled to controls: 0 for no effect and ±100 for the full control effect
Nuclear receptor subfamily 1 group I member 2 (Homo sapiens), sequence (O75469 whole entry, looked up): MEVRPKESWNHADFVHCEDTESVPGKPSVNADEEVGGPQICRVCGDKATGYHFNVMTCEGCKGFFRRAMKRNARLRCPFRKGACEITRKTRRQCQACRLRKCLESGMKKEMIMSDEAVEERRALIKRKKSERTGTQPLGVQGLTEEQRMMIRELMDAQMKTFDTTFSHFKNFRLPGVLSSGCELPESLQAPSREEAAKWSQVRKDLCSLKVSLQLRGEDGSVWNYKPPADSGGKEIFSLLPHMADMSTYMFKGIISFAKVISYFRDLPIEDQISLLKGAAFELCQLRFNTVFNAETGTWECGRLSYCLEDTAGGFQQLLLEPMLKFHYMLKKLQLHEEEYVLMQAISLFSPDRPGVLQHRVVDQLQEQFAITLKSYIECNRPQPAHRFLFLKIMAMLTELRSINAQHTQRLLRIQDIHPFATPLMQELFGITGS
In short: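 HepG2 PXR-Luc reporter line, 5% charcoal-stripped FBS; 5 hr pre-incubation, compound (DMSO) 24 hr at 37 C/5% CO2; ONE-Glo 30 min RT; luminescence read-out.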

[15] = target: Cytochrome P450 2D6 (Homo sapiens) (UniProt P10635); test: Cytochrome P450 Family 2 Subfamily D Member 6 (CYP2D6) small molecule antagonists: luciferase reporter qHTS assay (AID 1671196); also: nearly all actives have a fitted effect of over 50% in size; also: potency is read from the fitted curve at half-maximal effect
Cytochrome P450 2D6 (Homo sapiens), sequence (P10635 whole entry, looked up): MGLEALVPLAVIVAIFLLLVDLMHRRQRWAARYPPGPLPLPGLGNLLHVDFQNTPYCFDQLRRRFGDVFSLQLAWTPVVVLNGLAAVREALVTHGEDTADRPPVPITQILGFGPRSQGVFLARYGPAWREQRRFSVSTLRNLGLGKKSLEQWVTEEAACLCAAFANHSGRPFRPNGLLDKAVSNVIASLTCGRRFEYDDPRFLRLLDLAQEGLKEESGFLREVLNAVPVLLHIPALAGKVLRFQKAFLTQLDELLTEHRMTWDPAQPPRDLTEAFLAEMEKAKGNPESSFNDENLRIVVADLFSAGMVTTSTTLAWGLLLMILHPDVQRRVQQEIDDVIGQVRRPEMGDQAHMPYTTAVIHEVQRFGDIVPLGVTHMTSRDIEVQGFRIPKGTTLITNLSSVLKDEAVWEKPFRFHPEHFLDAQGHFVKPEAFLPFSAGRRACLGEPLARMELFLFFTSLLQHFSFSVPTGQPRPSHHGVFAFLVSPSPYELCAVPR
In short: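 Luminogenic proluciferin substrate, CYP2D6 enzyme; 10 min RT preincubation with compound, NADPH regeneration system added, 1 h RT. Stop/detection reagent, 20 min RT, luminescence read (RLU). Signal proportional to CYP activity.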

[16] = target: Cytochrome P450 2C9 (Homo sapiens) (UniProt P11712); test: Cytochrome P450 Family 2 Subfamily C Member 9 (CYP2C9) small molecule antagonists: luciferase reporter qHTS assay (AID 1671198)
Cytochrome P450 2C9 (Homo sapiens), sequence (P11712 whole entry, looked up): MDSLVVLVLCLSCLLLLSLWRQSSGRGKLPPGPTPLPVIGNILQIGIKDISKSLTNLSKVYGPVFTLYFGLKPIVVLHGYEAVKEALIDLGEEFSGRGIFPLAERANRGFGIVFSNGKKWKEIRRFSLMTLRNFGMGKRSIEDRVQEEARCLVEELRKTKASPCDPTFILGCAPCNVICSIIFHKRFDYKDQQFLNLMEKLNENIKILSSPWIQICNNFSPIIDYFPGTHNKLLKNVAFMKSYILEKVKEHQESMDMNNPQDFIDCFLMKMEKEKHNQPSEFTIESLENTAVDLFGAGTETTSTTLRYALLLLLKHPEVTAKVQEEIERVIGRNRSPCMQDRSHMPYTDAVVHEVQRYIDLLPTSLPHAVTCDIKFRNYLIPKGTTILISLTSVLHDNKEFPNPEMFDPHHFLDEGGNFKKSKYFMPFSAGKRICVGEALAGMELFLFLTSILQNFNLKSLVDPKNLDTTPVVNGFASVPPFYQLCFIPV
In short: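 Enzyme-substrate mix preincubated with compound 10 min at room temperature; reaction started with NADPH regeneration solution, 1 h 37C. Luminescent luciferin product read after 20 min detection reagent.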

[17] = target: Nuclear receptor subfamily 1 group I member 2 (Homo sapiens) (UniProt O75469); test: Human pregnane X receptor (PXR) activation by small molecules, qHTS assay (AID 1346985); also: potency is read from the fitted curve at half-maximal effect; nearly all actives have a fitted effect of over 40% in size
In short: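 DPX-2 cells (HepG2 co-transfected with a PXR response element and a CYP3A4-promoter luciferase construct) were seeded at 2,000 per well, rested 5 hr at 37C, then exposed to DMSO-dissolved compounds for 24 hr. Activation was read as luciferase luminescence.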

Measured: Potency

CCNc1nc(Cl)nc(NC(C)C)n1
active: [10] 24.9 µM and 22.4 µM
inactive: [1] | [2] | [3] | [4] | [5] | [6] | [7] | [8] | [9] | [11] | [12]

O=C(O)c1cc(Oc2ccc(C(F)(F)F)cc2Cl)ccc1[N+](=O)[O-]
inactive and 71 µM (active): [9]
inactive: [1] | [2] | [3] | [4] | [5] | [6] | [7] | [8] | [10] | [11] | [12]

Cc1cc(Cl)ccc1OC(C)C(=O)O (configuration not stated)
78.3 µM (active) and inactive: [9]
inactive: [13] | [1] | [3] | [4] | [14] | [5] | [6] | [7] | [8] | [15] | [10] | [11] | [12]

OCC(O)CCl (configuration not stated)
79.6 µM (active) and inactive: [9]
inactive: [1] | [2] | [3] | [4] | [14] | [5] | [6] | [7] | [8] | [15] | [11] | [12]

Cc1ccc(N)cc1
inactive: [1] | [2] | [3] | [4] | [11] | [12]
active: [9] 35.8 µM and 38.6 µM and 31.7 µM | [16] 40.2 µM | [10] 28.4 µM and 30.6 µM and 25.2 µM

CCSC(=O)N1CCCCCC1
inactive: [1] | [2] | [3] | [4] | [5] | [6] | [7] | [8] | [10] | [11]
active: [9] 34.6 µM
30.8 µM (active) and inactive: [12]

Nc1ccc(N)cc1
54.5 µM (active) and inactive: [4]
active: [2] 48.8 µM and 54.5 µM | [14] 54.5 µM [middle of 4 runs] | [17] 25.1 µM | [15] 39.9 µM | [9] 34.7 µM [middle of 4 runs]
inactive: [1] | [3] | [11]

COS(=O)(=O)OC
inactive: [1] | [2] | [3] | [4] | [5] | [6] | [7] | [8] | [15] | [9] | [10] | [11] | [12]

COC(=O)Nc1cccc(OC(=O)Nc2cccc(C)c2)c1
active: [14] 10.9 µM | [9] 35.6 µM | [10] 7.1 µM and 17.8 µM
inactive: [1] | [2] | [3] | [4] | [5] | [6] | [7] | [8] | [11] | [12]
